# Assay results published in ChEMBL document CHEMBL2218924, “A broad activity screen in support of a chemogenomic map for kinase signalling research and drug discovery” (Biochem J, 2013).
# How the values were obtained:
# [1] = target: Tyrosine-protein kinase Lck (Homo sapiens) (UniProt P06239); conditions: at 10 µM
# [2] = target: Tyrosine-protein kinase Lck (Homo sapiens) (UniProt P06239); conditions: at 1 µM
# [3] = target: Tyrosine-protein kinase Lck (Homo sapiens) (UniProt P06239); conditions: at 10 µM; remark: listed apart in the source
# [4] = target: Tyrosine-protein kinase Lyn (Homo sapiens) (UniProt P07948); conditions: at 1 µM
# Sequence of Tyrosine-protein kinase Lyn (Homo sapiens) (P07948 2-512 limits assumed): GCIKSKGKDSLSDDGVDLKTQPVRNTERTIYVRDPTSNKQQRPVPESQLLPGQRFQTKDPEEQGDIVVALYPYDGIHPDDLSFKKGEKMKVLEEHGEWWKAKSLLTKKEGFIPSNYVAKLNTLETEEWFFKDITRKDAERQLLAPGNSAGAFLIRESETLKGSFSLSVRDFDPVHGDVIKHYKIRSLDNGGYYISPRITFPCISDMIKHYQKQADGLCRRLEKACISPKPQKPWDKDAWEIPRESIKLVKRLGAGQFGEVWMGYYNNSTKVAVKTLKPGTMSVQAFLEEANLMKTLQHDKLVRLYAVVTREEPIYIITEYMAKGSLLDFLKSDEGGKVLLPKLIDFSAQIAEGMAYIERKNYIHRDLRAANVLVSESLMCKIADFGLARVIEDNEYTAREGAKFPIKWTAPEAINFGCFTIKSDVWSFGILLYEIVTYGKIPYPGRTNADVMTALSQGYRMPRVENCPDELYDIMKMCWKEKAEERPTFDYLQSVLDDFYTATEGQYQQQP
# [5] = target: Tyrosine-protein kinase Lyn (Homo sapiens) (UniProt P07948); conditions: at 10 µM
# [6] = target: Mitogen-activated protein kinase 3 (Homo sapiens) (UniProt P27361); conditions: at 1 µM
# Sequence of Mitogen-activated protein kinase 3 (Homo sapiens) (P27361 whole entry): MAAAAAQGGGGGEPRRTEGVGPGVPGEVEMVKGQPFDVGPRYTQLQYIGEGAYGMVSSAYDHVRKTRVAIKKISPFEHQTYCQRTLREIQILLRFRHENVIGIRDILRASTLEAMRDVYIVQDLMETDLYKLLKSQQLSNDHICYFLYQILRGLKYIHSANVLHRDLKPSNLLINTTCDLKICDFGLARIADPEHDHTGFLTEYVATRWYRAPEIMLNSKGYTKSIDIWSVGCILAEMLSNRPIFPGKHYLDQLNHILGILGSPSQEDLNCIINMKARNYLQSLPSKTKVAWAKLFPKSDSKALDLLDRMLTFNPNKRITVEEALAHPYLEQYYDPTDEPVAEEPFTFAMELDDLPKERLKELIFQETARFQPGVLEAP
# [7] = target: Mitogen-activated protein kinase 3 (Homo sapiens) (UniProt P27361); conditions: at 10 µM
# [8] = target: Mitogen-activated protein kinase 1 (Homo sapiens) (UniProt P28482); conditions: at 1 µM
# Sequence of Mitogen-activated protein kinase 1 (Homo sapiens) (P28482 whole entry): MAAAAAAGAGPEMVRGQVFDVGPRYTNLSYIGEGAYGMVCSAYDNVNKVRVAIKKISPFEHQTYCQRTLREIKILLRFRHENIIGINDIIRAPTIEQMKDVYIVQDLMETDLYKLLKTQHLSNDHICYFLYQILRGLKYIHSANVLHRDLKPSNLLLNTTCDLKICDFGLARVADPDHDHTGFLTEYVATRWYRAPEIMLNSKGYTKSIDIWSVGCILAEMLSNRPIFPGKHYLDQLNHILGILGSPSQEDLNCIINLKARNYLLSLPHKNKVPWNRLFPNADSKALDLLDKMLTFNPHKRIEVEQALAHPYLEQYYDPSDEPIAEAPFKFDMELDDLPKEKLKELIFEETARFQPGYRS
# [9] = target: Mitogen-activated protein kinase 1 (Homo sapiens) (UniProt P28482); conditions: at 10 µM
# [10] = target: MAP kinase-activated protein kinase 2 (Homo sapiens) (UniProt P49137); conditions: at 1 µM
# Sequence of MAP kinase-activated protein kinase 2 (Homo sapiens) (P49137 whole entry, looked up): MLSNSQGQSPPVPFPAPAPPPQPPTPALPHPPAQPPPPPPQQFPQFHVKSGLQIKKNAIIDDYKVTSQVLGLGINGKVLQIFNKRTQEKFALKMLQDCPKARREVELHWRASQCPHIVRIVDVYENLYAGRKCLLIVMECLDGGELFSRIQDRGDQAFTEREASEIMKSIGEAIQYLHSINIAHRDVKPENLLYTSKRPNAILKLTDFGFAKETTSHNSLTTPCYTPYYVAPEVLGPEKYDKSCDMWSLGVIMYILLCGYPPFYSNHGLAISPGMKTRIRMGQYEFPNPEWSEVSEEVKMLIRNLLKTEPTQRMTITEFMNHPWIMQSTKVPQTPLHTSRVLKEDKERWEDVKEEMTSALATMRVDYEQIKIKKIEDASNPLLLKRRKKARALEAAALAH
# Sequence of Tyrosine-protein kinase Lck (Homo sapiens) (P06239 2-509 limits assumed): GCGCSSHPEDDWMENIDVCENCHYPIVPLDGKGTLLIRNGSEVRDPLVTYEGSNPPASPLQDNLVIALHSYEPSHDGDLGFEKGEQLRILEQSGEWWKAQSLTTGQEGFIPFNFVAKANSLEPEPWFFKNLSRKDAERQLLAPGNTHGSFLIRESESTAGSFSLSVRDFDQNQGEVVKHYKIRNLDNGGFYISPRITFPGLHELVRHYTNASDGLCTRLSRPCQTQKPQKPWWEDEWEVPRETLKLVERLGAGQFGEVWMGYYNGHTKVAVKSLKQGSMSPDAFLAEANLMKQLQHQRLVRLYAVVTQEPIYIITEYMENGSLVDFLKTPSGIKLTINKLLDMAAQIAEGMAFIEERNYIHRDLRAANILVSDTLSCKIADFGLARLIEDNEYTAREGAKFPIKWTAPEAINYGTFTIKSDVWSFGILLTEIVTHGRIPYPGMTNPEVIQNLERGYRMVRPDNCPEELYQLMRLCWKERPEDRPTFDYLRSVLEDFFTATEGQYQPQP
smiles,measurement,setting,value
COc1cc2ncnc(N3CCN(C(=O)Nc4ccc(Oc5ccccc5)cc4)CC3)c2cc1OC,residual activity,[1],59%
same,residual activity,[2],92%
same,residual activity,[3],68%
same,residual activity,[4],98%
same,residual activity,[5],100%
same,residual activity,[6],76%
same,residual activity,[7],95%
same,residual activity,[8],106%
same,residual activity,[9],105%
same,residual activity,[10],99%
CN(C)c1ccc(/C=C2\C(=O)Nc3ccccc32)cc1,residual activity,[1],55%
same,residual activity,[2],83%
same,residual activity,[3],71%
same,residual activity,[4],86%
same,residual activity,[5],63%
same,residual activity,[6],91%
same,residual activity,[7],69%
same,residual activity,[8],107%
same,residual activity,[9],100%
same,residual activity,[10],121%
O=C1NC(=O)c2c1c1c3ccccc3[nH]c1c1[nH]c3cc(Br)ccc3c21,residual activity,[1],62%
same,residual activity,[2],95%
same,residual activity,[3],95%
same,residual activity,[4],72%
same,residual activity,[5],69%
same,residual activity,[6],103%
same,residual activity,[7],104%
same,residual activity,[8],111%
same,residual activity,[9],99%
same,residual activity,[10],98%
Cc1cncc2cccc(S(=O)(=O)N3CCCN(C(=O)CN)C[C@H]3C)c12,residual activity,[1],68%
same,residual activity,[2],84%
same,residual activity,[3],78%
same,residual activity,[4],82%
same,residual activity,[5],46%
same,residual activity,[6],79%
same,residual activity,[7],86%
same,residual activity,[10],88%
CN(C)CCCn1cc(C2=C(c3c[nH]c4ccccc34)C(=O)NC2=O)c2ccccc21,residual activity,[1],49%
same,residual activity,[2],80%
same,residual activity,[3],43%
same,residual activity,[4],79%
same,residual activity,[5],22%
same,residual activity,[10],108%
CO[C@@H]1[C@H](N(C)C(=O)c2ccccc2)C[C@H]2O[C@]1(C)n1c3ccccc3c3c4c(c5c6ccccc6n2c5c31)C(=O)NC4,residual activity,[1],5%
same,residual activity,[2],5%
same,residual activity,[3],6%
same,residual activity,[4],6%
same,residual activity,[5],2%
same,residual activity,[6],75%
same,residual activity,[8],101%
same,residual activity,[9],98%
same,residual activity,[10],75%
N#CCCc1ccc2c(c1)-c1[nH]c3ccc([N+](=O)[O-])cc3c1CC(=O)N2,residual activity,[1],13%
same,residual activity,[2],24%
same,residual activity,[3],23%
same,residual activity,[4],5%
same,residual activity,[5],0%
same,residual activity,[6],58%
same,residual activity,[7],34%
same,residual activity,[9],51%
same,residual activity,[10],57%
c1ccc(-c2n[nH]c3c2oc2ccccc23)cc1,residual activity,[4],68%
same,residual activity,[5],30%
same,residual activity,[6],86%
same,residual activity,[7],80%
Cc1cccc(-c2[nH]c(C(C)(C)C)nc2-c2ccc3c(c2)OCO3)n1,residual activity,[1],86%
same,residual activity,[2],95%
same,residual activity,[3],92%
same,residual activity,[4],91%
same,residual activity,[5],76%
same,residual activity,[6],90%
same,residual activity,[7],94%
same,residual activity,[8],105%
same,residual activity,[10],92%
Nc1cccc(-c2cc3c(Oc4cccc(O)c4)ncnc3[nH]2)c1,residual activity,[1],7%
same,residual activity,[2],4%
same,residual activity,[3],0%
same,residual activity,[4],2%
same,residual activity,[5],-1%
same,residual activity,[8],120%
same,residual activity,[9],83%
same,residual activity,[10],71%
NC(=O)c1ccc2[nH]c(-c3ccc(Oc4ccc(Cl)cc4)cc3)nc2c1,residual activity,[1],72%
same,residual activity,[2],105%
same,residual activity,[3],102%
same,residual activity,[4],91%
same,residual activity,[5],88%
same,residual activity,[6],99%
same,residual activity,[7],99%
same,residual activity,[8],102%
same,residual activity,[9],99%
same,residual activity,[10],103%
N#CC(C#N)=C(N)/C(C#N)=C/c1ccc(O)cc1,residual activity,[4],93%
same,residual activity,[5],70%
same,residual activity,[8],118%
same,residual activity,[10],94%
c1ccc2c(-c3ccncc3)c[nH]c2c1,residual activity,[1],79%
same,residual activity,[2],94%
same,residual activity,[3],101%
same,residual activity,[4],105%
same,residual activity,[5],91%
same,residual activity,[6],77%
same,residual activity,[7],87%
same,residual activity,[8],101%
same,residual activity,[9],99%
same,residual activity,[10],90%
O=C(Nc1cccc(Nc2nccc(Nc3cccc(C(F)(F)F)c3)n2)c1)C1CC1,residual activity,[1],19%
same,residual activity,[2],57%
same,residual activity,[3],42%
same,residual activity,[4],41%
same,residual activity,[5],6%
same,residual activity,[6],89%
same,residual activity,[7],91%
same,residual activity,[8],89%
same,residual activity,[9],84%
same,residual activity,[10],115%
N#Cc1cnc2cnc(NCc3cccnc3)cc2c1Nc1ccc(F)c(Cl)c1,residual activity,[1],20%
same,residual activity,[2],14%
same,residual activity,[3],7%
same,residual activity,[5],1%
same,residual activity,[7],75%
same,residual activity,[10],51%
CCN(CC)CCCCN1c2ccccc2Oc2ccc(Cl)cc21,residual activity,[1],120%
same,residual activity,[2],101%
same,residual activity,[3],64%
same,residual activity,[4],102%
same,residual activity,[5],67%
same,residual activity,[6],112%
same,residual activity,[7],114%
same,residual activity,[8],116%
same,residual activity,[9],104%
same,residual activity,[10],115%
O=C1c2ccccc2-[n+]2ccc3c([nH]c4ccccc43)c21,residual activity,[1],69%
same,residual activity,[2],81%
same,residual activity,[3],74%
same,residual activity,[4],88%
same,residual activity,[5],65%
same,residual activity,[6],85%
same,residual activity,[7],94%
same,residual activity,[8],107%
same,residual activity,[9],108%
same,residual activity,[10],81%
CCN(CC)C(=O)c1ccc(Nc2nc(OCC3CCCCC3)c3nc[nH]c3n2)cc1,residual activity,[1],3%
same,residual activity,[2],20%
same,residual activity,[3],7%
same,residual activity,[4],20%
same,residual activity,[5],1%
same,residual activity,[7],29%
same,residual activity,[8],99%
same,residual activity,[9],42%
same,residual activity,[10],81%
Nc1nc(Nc2ccc(S(N)(=O)=O)cc2)nn1C(=S)Nc1c(F)cccc1F,residual activity,[1],16%
same,residual activity,[2],8%
same,residual activity,[3],18%
same,residual activity,[4],6%
same,residual activity,[5],1%
same,residual activity,[6],29%
same,residual activity,[7],3%
same,residual activity,[8],49%
same,residual activity,[9],3%
same,residual activity,[10],44%
Nc1n[nH]c2nnc(-c3c(-c4ccccc4)nn4ccccc34)cc12,residual activity,[1],58%
same,residual activity,[2],94%
same,residual activity,[3],68%
same,residual activity,[4],66%
same,residual activity,[5],33%
same,residual activity,[6],21%
same,residual activity,[7],3%
same,residual activity,[8],68%
same,residual activity,[9],13%
same,residual activity,[10],102%
O=Nc1c(-c2c(O)[nH]c3ccccc23)[nH]c2ccccc12,residual activity,[1],6%
same,residual activity,[2],22%
same,residual activity,[3],17%
same,residual activity,[4],8%
same,residual activity,[5],2%
same,residual activity,[6],114%
same,residual activity,[7],101%
same,residual activity,[8],104%
same,residual activity,[9],103%
same,residual activity,[10],101%
COc1cc2ncnc(Nc3ccc(Oc4ccccc4)cc3)c2cc1OC,residual activity,[1],-1%
same,residual activity,[2],-2%
same,residual activity,[3],0%
same,residual activity,[4],1%
same,residual activity,[5],1%
same,residual activity,[6],83%
same,residual activity,[7],113%
same,residual activity,[8],96%
same,residual activity,[9],94%
same,residual activity,[10],95%
Cn1cc(/C=C2\C(=O)Nc3ccc(S(N)(=O)=O)cc32)c2ccccc21,residual activity,[1],14%
same,residual activity,[2],30%
same,residual activity,[3],34%
same,residual activity,[4],10%
same,residual activity,[5],1%
same,residual activity,[6],85%
same,residual activity,[7],90%
same,residual activity,[8],106%
same,residual activity,[9],103%
same,residual activity,[10],83%
O=c1c2ccccc2[nH]c(=S)n1CCN1CCC(=C(c2ccc(F)cc2)c2ccc(F)cc2)CC1,residual activity,[1],107%
same,residual activity,[2],83%
same,residual activity,[3],65%
same,residual activity,[4],83%
same,residual activity,[5],46%
same,residual activity,[6],88%
same,residual activity,[7],61%
same,residual activity,[8],103%
same,residual activity,[9],80%
same,residual activity,[10],97%
O=C1Nc2ccccc2/C1=C1/Nc2ccccc2/C1=N\OCCC(O)CO (stereo not given),residual activity,[1],5%
same,residual activity,[2],5%
same,residual activity,[3],8%
same,residual activity,[4],4%
same,residual activity,[5],-1%
same,residual activity,[8],108%
same,residual activity,[10],78%
N#C/C(=C(\N)Sc1ccc(N)cc1)c1ccccc1C(F)(F)F,residual activity,[1],103%
same,residual activity,[2],110%
same,residual activity,[3],74%
same,residual activity,[4],65%
same,residual activity,[5],67%
same,residual activity,[6],95%
same,residual activity,[7],114%
same,residual activity,[8],104%
same,residual activity,[9],90%
same,residual activity,[10],70%
Cc1cc(Nc2nc(-c3ccccc3)nc3ccccc23)n[nH]1,residual activity,[1],6%
same,residual activity,[2],36%
same,residual activity,[3],13%
same,residual activity,[4],9%
same,residual activity,[5],4%
same,residual activity,[8],106%
Cn1nc2c3c(cccc31)C(=O)c1ccccc1-2,residual activity,[1],93%
same,residual activity,[2],106%
same,residual activity,[3],86%
same,residual activity,[4],89%
same,residual activity,[5],50%
same,residual activity,[6],83%
same,residual activity,[7],96%
same,residual activity,[9],97%
same,residual activity,[10],77%
O=C1NC(=O)/C(=C\c2ccc3nccnc3c2)S1,residual activity,[1],84%
same,residual activity,[2],81%
same,residual activity,[3],61%
same,residual activity,[4],99%
same,residual activity,[5],89%
same,residual activity,[6],82%
same,residual activity,[7],77%
same,residual activity,[8],98%
same,residual activity,[9],96%
same,residual activity,[10],87%
CC[n+]1c(/C=C/N(C)c2ccccc2)n(-c2ccccc2)c2ccc(-c3nc4ccccc4s3)cc21,residual activity,[1],322%
same,residual activity,[2],92%
same,residual activity,[3],65%
same,residual activity,[4],73%
same,residual activity,[5],73%
same,residual activity,[6],111%
same,residual activity,[7],96%
same,residual activity,[8],105%
same,residual activity,[9],100%
same,residual activity,[10],95%
C[C@@H](N)[C@H]1CC[C@H](C(=O)Nc2ccncc2)CC1,residual activity,[4],99%
same,residual activity,[5],100%
same,residual activity,[6],113%
same,residual activity,[7],109%
same,residual activity,[8],102%
same,residual activity,[9],105%
O=C1NC(=O)/C(=C/c2ccc3c(c2)OC(F)(F)O3)S1,residual activity,[1],128%
same,residual activity,[2],87%
same,residual activity,[3],91%
same,residual activity,[4],100%
same,residual activity,[5],65%
same,residual activity,[6],90%
same,residual activity,[7],77%
same,residual activity,[8],104%
same,residual activity,[9],107%
same,residual activity,[10],93%
Oc1ccc(Nc2nc(-c3ccc(Cl)cc3)cs2)cc1,residual activity,[1],103%
same,residual activity,[2],98%
same,residual activity,[3],79%
same,residual activity,[4],84%
same,residual activity,[5],56%
same,residual activity,[6],96%
same,residual activity,[7],81%
same,residual activity,[8],114%
same,residual activity,[9],107%
same,residual activity,[10],108%
CCOc1cc2ncnc(Nc3cccc(Br)c3)c2cc1OCC,residual activity,[1],4%
same,residual activity,[2],26%
same,residual activity,[3],8%
same,residual activity,[4],3%
same,residual activity,[5],1%
same,residual activity,[6],90%
same,residual activity,[7],55%
same,residual activity,[8],106%
same,residual activity,[9],77%
same,residual activity,[10],73%
CNc1cc2c(Nc3cccc(Br)c3)ncnc2cn1,residual activity,[1],19%
same,residual activity,[2],73%
same,residual activity,[3],79%
same,residual activity,[4],10%
same,residual activity,[5],5%
same,residual activity,[6],86%
same,residual activity,[7],95%
same,residual activity,[8],102%
same,residual activity,[9],96%
same,residual activity,[10],119%
O=C1Nc2ccc(Br)cc2/C1=C\c1cc2c([nH]1)CCCC2,residual activity,[4],21%
same,residual activity,[5],22%
same,residual activity,[8],104%
same,residual activity,[9],106%
same,residual activity,[10],108%
CC(=O)c1ccc(N2CCOCC2)cc1O,residual activity,[4],105%
same,residual activity,[5],98%
same,residual activity,[6],91%
same,residual activity,[7],89%
same,residual activity,[10],100%
